A selection: hits, their analogues and other compounds. The true share with any hit is near 8%.
HCMV antiviral – qHTS Assay for inhibitors of the human cytomegalovirus (HCMV) | AID 1259415, 2018 | actives 4.5% (n = 410,000) | activity change, negative = inhibition, % at 57.5 µM | HFF cells, HCMV-luciferase reporter, 72 h; hits give low values; in the data active = activity change below about -60%; inconclusive = no clear call, values can overlap the other calls; inactive = above about -39%; note: % is set by controls: 0 for no effect and ±100 for the full control effect
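After 16 h attachment at 37C, HFF cells received test compound and HCMV-luciferase (1 PFU/cell); reporter luminescence read 72 h later, data normalized against buffer-only and known inhibitor Salinomycin.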
FMDV antiviral – High Throughput Screening for Foot and Mouth Disease Virus Antivirals; FMDV antiviral cell-based qHTS; Potency, µM (series often up to 57.9 µM), without a hit: at the top dose activity change, negative = inhibition, most hits filed as inhibitors; actives 1.2% (n = 410,000); calls by dose curve; tested in HEK293T cells; note: read-out not given here; potency is the fitted concentration of half-maximal effect; % is set by controls: 0 for no effect and ±100 for the full control effect; nearly all actives have a fitted effect of over 45% in size
Lassa entry inh – qHTS for Inhibitors of binding or entry into cells for Lassa Virus | Potency, µM (doses to about 37.9 µM), for the others: at the top dose activity change, negative = inhibition, hits mostly inhibitors | Lassa virus pseudotype entry inhibition, cell reporter | actives 1.2% (n = 300,000); calls by dose curve; tested in HEK293 cells; note: potency is the fitted concentration of half-maximal effect; % is set by controls: 0 for no effect and ±100 for the full control effect; nearly all actives have a fitted effect of over 50% in size
HCV inh – qHTS Assay for Inhibitors of Hepatitis C Virus (HCV) | Huh7.5.1 HCVcc-Cre infection, luciferase reporter, 44 h | Potency, µM (doses to about 41.8 µM), inactives show at the highest dose activity change, negative = inhibition, actives largely listed as inhibitors | actives 3.4% (n = 340,000); active = well fitted inhibition curve with a large enough effect; inconclusive = small, poorly fitted or top-dose-only effect, or another doubt; inactive = no such curve, though single readings can be large or run the other way; note: potency is the fitted concentration of half-maximal effect; % is set by controls: 0 for no effect and ±100 for the full control effect
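Cells (1,000/well) were plated 4 h before compound, then infected with HCVcc-Cre virus (~0.5 moi). After 44 h further culture, infection was read as luciferase luminescence following a 15 min substrate incubation at room temperature.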
MARV entry inh – qHTS for inhibitors of binding or entry into cells for Marburg Virus | Marburg virus pseudotyped entry inhibition, cell reporter | Potency, µM (series often up to 37.8 µM), for inactives: at the highest dose activity change, negative = inhibition, hits mostly inhibitors | actives 1.8% (n = 300,000); calls by dose curve; tested in HEK293 cells; note: potency is the fitted concentration of half-maximal effect; % is set by controls: 0 for no effect and ±100 for the full control effect
SARS PLpro yeast – qHTS of Yeast-based Assay for SARS-CoV PLP; S. cerevisiae expressing SARS-CoV PLpro, growth rescue; Potency, µM (doses to about 32.9 µM), for inactives: top-dose activity, positive = growth rescue, most hits filed as activators; actives 0.19% (n = 330,000); AID 485353, 2010; calls by dose curve; note: potency is the fitted concentration of half-maximal effect; 0% is about no effect; nearly all actives have a fitted effect of over 55% in size
* marks the source's active call; other numbers are inactive results; ? = inconclusive; / = no result given; + = active, no number; ! = a repeat was not active; [ ] = remark or other dose.

SMILES	HCMV antiviral	FMDV antiviral	Lassa entry inh	HCV inh	MARV entry inh	SARS PLpro yeast
NC(=S)n1[nH]c(-c2ccc([N+](=O)[O-])cc2)c(N=Nc2ccc(O)cc2)c1=O	-36	-27%	1%	-18%	22%	-11%
Clc1ccc(OCc2nc3ccccc3[nH]2)cc1	37	6%	?	11µM*	?	-15%
CC(=O)C(=Cc1cccc(C#N)c1)C(=O)c1ccccc1	?	13µM*	/	/	/	/
CCOc1ccc(CNc2ccc(N3CCN(Cc4ccccc4)CC3)cc2)cc1	32	-17%	?	10µM*	-30%[46.1 µM]	-13%
Cc1ccc[n+](Cc2ccc([N+](=O)[O-])cc2)c1	-8	2%	/	9%	/	0%
Cc1ccccc1Cc1nc2cccnc2n1C1CCN(C(=O)CC2NC(=O)c3ccccc32)CC1 (stereo unspecified)	/	-24%	/	/	/	/
COc1ccc(Nc2nc(N)c([N+](=O)[O-])c(NCCO)n2)cc1	33	19%	-13%	0%	?	-3%
CC(/C=N/n1c(C2CCCCC2)n[nH]c1=S)=C\c1ccccc1	-23	-20%	18µM*	-3%	?	-18%
Cc1cc(Nc2cccc(C(F)(F)F)c2)ncn1	-7	-9%	-1%[46.1 µM]	/	23%[46.1 µM]	/
Oc1ccc(NC(=S)N=Nc2c(O)[nH]c3ccc(Br)cc23)cc1	-91*	-19%	11µM*	-14%	?	1%
COCC(=O)Nc1ccc2c(c1)[C@@H]1C[C@H](CC(=O)NCc3cccc(F)c3)O[C@@H](CO)[C@@H]1O2	1	-22%	/	/	/	/
COc1ccc(N2CCN(C(=O)c3ccc(N(C)S(=O)(=O)c4ccc(OC)cc4)cc3)CC2)cc1	-63*	?	?	?	0%[46.1 µM]	1%
CCc1cc(C(=O)Cc2cnn(-c3ccccc3)c2)c(O)cc1O	-4	-21%	6%	-16%	?	3%
CC(Sc1nnnn1-c1ccc(O)cc1)C(=O)NNC(=O)c1ccc(F)cc1 (stereo unspecified)	0	-7%	-7%	7.1µM*	-13%	0%
Cn1c(C(=O)NCc2ccc(F)cc2)cc2cc(S(=O)(=O)N3CCCCC3)ccc21	?	-35%	-2%[46.1 µM]	/	/	/
O=c1oc(=O)c2ccccc2c2ccccc12	-4	-14%	9%[46.1 µM]	13%	26%	/
COC(=O)c1csc(-c2ccc(CO)o2)n1	/	1%	/	/	/	/
O=C(NC1CCCCC1)N1CCC(c2nc(-c3ccc(S(=O)(=O)N4CCCC4)cc3)no2)CC1	-62*	?	10µM*	?	-3%	2%
COc1ccc(CCN2C(=O)CC(NNC(=O)c3ccccc3Br)C2=O)cc1 (stereo unspecified)	-65*	-13%	14%	1%	-2%	?
CCCN(CCC)S(=O)(=O)c1ccc(C(=O)N2CCC(=O)c3ccccc32)cc1	-60*	-26%	?	-12%	-24%	3%
Cc1ccc(CSc2cn(CC(=O)N3CCCC3)c3ccccc23)cc1	-9	21%	-14%[46.1 µM]	/	/	/
O=C(O)CCCn1cc(NC(=O)COc2ccccc2F)cn1	-15	10µM*!	?	5%	8%[46.1 µM]	1%
COc1cccc(NC(=O)Cn2c(=O)n(Cc3ccc(F)cc3)c(=O)c3sc4ccccc4c32)c1	?	0%	1%[46.1 µM]	/	20%[46.1 µM]	/
CCc1ccc(NC(=O)CN2CCCN(Cc3cccc(Cl)c3)S2(=O)=O)cc1	+	-12%	?	/	/	/
Clc1cccc(CN2CCc3c([nH]c4ccccc34)C2)c1Cl	-91*	?	/	?	/	-3%
SMILES	HCMV antiviral	FMDV antiviral	Lassa entry inh	HCV inh	MARV entry inh	SARS PLpro yeast
C[C@]12CCCC3=CC(=O)C=C[C@@]31Oc1ccccc1C(=O)C2	6	/	/	/	/	/
CC(=O)NC1(C(F)(F)F)C(=O)Nc2c1c(=O)[nH]c(=O)n2CCc1ccccc1 (stereo unspecified)	15	2%	/	31%	/	0%
COC(=O)c1cc2sc(C)cc2n1CC(=O)Nc1ccc(C)c(C)c1	-27	0%	/	/	?	/
COc1ccc(CNC(=O)c2sc(=O)n(Cc3ccc(C)cc3)c2C)cc1OC	-7	25µM*	/	/	/	/
Cc1cc2nc(-c3ccc(SCC(=O)Nc4ccc(S(=O)(=O)N5CCCC5)cc4)nc3)[nH]c2cc1C	6	0%	?	?	12µM*	10%
CCOc1ccc(-n2cc(-c3ccccc3)c3c(N4CCN(c5ccccc5OC)CC4)ncnc32)cc1	-34	-12%	14%[46.1 µM]	/	/	/
CCN1CCN(Cc2ccc(NC(=O)c3ccc(C)c(NC(=O)c4cc(-c5ccc(Br)cc5)n[nH]4)c3)cc2C(F)(F)F)CC1	?	-30%	/	?	/	0%
COc1ccc(NC(=O)CSc2nc(-c3ccccc3)cc(-c3cc(OC)c(OC)c(OC)c3)c2C#N)c(OC)c1	-10	-7%	?	/	/	/
CCN(CC)CCCN(C(=O)c1ccc(F)cc1)c1nc(-c2ccc(OC)cc2)cs1	-23	-11%	?	?	?	3%
O=C(Nc1cccc(Cl)c1)c1c(NC(=O)C(F)(F)F)sc2c1CCCC2	-105*	?	?	/	/	/
N/C(=N\OC(=O)N1CCOCC1)c1ccc(Cl)cc1	-31	16%	?	2%	10µM*	3%
Cc1ccc(CNC(=O)CCc2nc(-c3cccs3)no2)cc1	-75*	2%	/	-11%	/	-11%
CSc1ccc(CN2CCC(C)(Oc3cccc(Cl)c3)C2)cc1 (stereo unspecified)	-16	-20%	/	/	/	/
Cc1ccc(OCC(=O)Nc2ccncc2)cc1C	-7	-11%	/	/	/	/
N/C(=N\OC(=O)N1CCOCC1)c1ccccc1	?	/	12µM*	-19%	?	-13%
COc1ccc(Cn2cccc(NC(=O)Nc3cccc(OC)c3)c2=O)cc1	0	?	/	14µM*	/	-2%
COc1ccc(C(=O)NC(=S)NNC(=O)c2ccc(C)cc2)cc1	-28	-4%	/	?	/	/
Clc1ccc(C[n+]2cc(-c3ccccc3)n3c2CCCCC3)c(Cl)c1	-78*	?	/	-30%	/	0%
Cc1nc(N2CCN(S(=O)(=O)c3ccc(Br)cc3)CC2)c2c(C)c(C)sc2n1	-63*	?	24%[46.1 µM]	?	?	-1%
Cc1oc(-c2ccc(Cl)cc2)nc1CN1CCC(C(=O)N2CCN(Cc3ccccc3)CC2)CC1	-32	0%	/	-21%	6%	-13%
COc1ccccc1S(=O)(=O)Cc1ccc(C(=O)N2CCN(c3cccc(Cl)c3)CC2)o1	-67*	18µM*	?	13µM*	-30%	5%
Cc1ccc(CNC(=O)Cn2c(=O)n(Cc3ccccc3)c(=O)c3sc4ccccc4c32)cc1	-4	-24%	-10%[46.1 µM]	/	-5%[46.1 µM]	/
